Assay results taken from the antibiotic and cytotoxicity screens of Wong et al. (2023).
About 3,300 (8.5%) of roughly 39,000 compounds were called active. The sample as a whole holds a higher share of actives than the screen did.

The compounds below were run on HepG2 (assay: cytotoxicity call (relative viability < 0.9)). Conditions: 10 µM.
For `C[C@@H]1CCCCO[C@@H](CN(C)CC2CCCCC2)[C@@H](C)CN([C@@H](C)CO)C(=O)c2cc(NS(=O)(=O)c3ccc(Cl)cc3)ccc2O1`, the cytotoxicity call was “active”. `Cc1cc(C)cc(C(=O)N(C)[C@H](Cc2ccc(-c3ccccc3)cc2)C(=O)N[C@@H](Cc2c[nH]c3ccccc23)C(=O)O)c1` was tested, and the cytotoxicity call was “inactive”. In the case of `C[C@@H]1CN([C@@H](C)CO)C(=O)Cc2cc(NC(=O)Nc3ccc(C(F)(F)F)cc3)ccc2O[C@@H]1CN(C)Cc1ccncc1`, the cytotoxicity call is reported as “active”. With `Cc1ccc(S(=O)(=O)Nc2cccc3c2O[C@@H](CN(C)S(=O)(=O)c2ccccc2)[C@H](C)CN([C@H](C)CO)C3=O)cc1` the cytotoxicity call was “inactive”. In the case of `Cc1noc(C)c1S(=O)(=O)Nc1ccc2c(c1)C(=O)N([C@H](C)CO)C[C@H](C)[C@@H](CN(C)C(=O)Nc1cccc3ccccc13)OCCCC[C@@H](C)O2`, the cytotoxicity call is reported as “inactive”. With `CC1(C)[C@@H](O[C@H]2O[C@H](C(=O)O)[C@@H](O)[C@H](O)[C@H]2O[C@@H]2O[C@H](C(=O)O)[C@@H](O)[C@H](O)[C@H]2O)CC[C@]2(C)[C@H]3C(=O)C=C4[C@@H]5C[C@@](C)(C(=O)O)CC[C@]5(C)CC[C@@]4(C)[C@]3(C)CC[C@@H]12` the cytotoxicity call was “inactive”. In the case of `C[C@@H]1CN([C@@H](C)CO)C(=O)c2cccc(NS(=O)(=O)c3ccccc3)c2O[C@@H]1CN(C)Cc1ccc(Cl)c(Cl)c1`, the cytotoxicity call is reported as “inactive”. `COC(=O)C1=C(C)NC(C)=C(C(=O)OCCCN2CCC(c3ccccc3)(c3ccccc3)CC2)[C@H]1c1cccc([N+](=O)[O-])c1` was tested, and the cytotoxicity call was “active”. `C[C@@H]1CN([C@H](C)CO)C(=O)c2cc(NS(=O)(=O)c3ccc(F)cc3)ccc2O[C@H]1CN(C)S(=O)(=O)c1ccccc1` was tested, and the cytotoxicity call was “inactive”. `C[C@H](CO)N1C[C@H](C)[C@H](CN(C)C(=O)C2CCCCC2)OCCCC[C@H](C)Oc2ccc(NC(=O)C3CCCCC3)cc2C1=O` was tested, and the cytotoxicity call was “inactive”. With `C[C@@H]1CN([C@H](C)CO)S(=O)(=O)c2ccc(C#Cc3ccccc3)cc2O[C@@H]1CN(C)S(=O)(=O)c1cn(C)cn1` the cytotoxicity call was “inactive”. `C[C@H]1CN([C@@H](C)CO)C(=O)Cc2cc(NC(=O)Nc3ccc(C(F)(F)F)cc3)ccc2O[C@@H]1CN(C)CC1CCCCC1` was tested, and the cytotoxicity call was “inactive”. For `O=C(O)C(O)C(O)C(OC1OC(CO)C(O)C(O)C1O)C(O)CO` (stereo not drawn), the cytotoxicity call was “inactive”. With `Cc1noc(C)c1NC(=O)N(C)C[C@H]1OCCCC[C@H](C)Oc2ccc(NS(=O)(=O)c3ccccc3)cc2C(=O)N([C@@H](C)CO)C[C@@H]1C` the cytotoxicity call was “inactive”. With `COc1ccc([Si](C)(C)[C@H]2[C@H](CCO)O[C@@]3(C(=O)N(Cc4ccc(N5CCCCC5=O)cc4)c4ccccc43)[C@@H]2C)cc1` the cytotoxicity call was “inactive”. With `COc1ccc(CN(C)C[C@@H]2Oc3ccc(NC(=O)Nc4cccc5ccccc45)cc3CC(=O)N([C@H](C)CO)C[C@@H]2C)cc1` the cytotoxicity call was “inactive”. `Cc1ccc(N2C(=O)C(=O)NC2=S)cc1` was tested, and the cytotoxicity call was “inactive”. `C[C@@H]1CN([C@H](C)CO)C(=O)c2cc(NC(=O)Nc3ccc(C(F)(F)F)cc3)ccc2O[C@H]1CN(C)Cc1ccccc1` was tested, and the cytotoxicity call was “active”. For `Cc1noc(C)c1S(=O)(=O)Nc1ccc2c(c1)C(=O)N([C@@H](C)CO)C[C@H](C)[C@H](CN(C)C(=O)Nc1ccc(C(F)(F)F)cc1)OCCCC[C@H](C)O2`, the cytotoxicity call was “inactive”. For `C[C@@H]1CN([C@H](C)CO)C(=O)c2cc(NC(=O)NC3CCCCC3)ccc2O[C@@H](C)CCCCO[C@@H]1CN(C)S(=O)(=O)c1ccc(F)cc1`, the cytotoxicity call was “inactive”. `CCO[C@@H]1OC(C(=O)N2CCN(Cc3ccccc3)CC2)=C[C@H](c2ccc(Br)cc2)[C@H]1CCCOC(=O)NCCCCCC(=O)NO` was tested, and the cytotoxicity call was “inactive”. With `O=C(C[C@@H]1C=C[C@H](NS(=O)(=O)c2ccc(F)cc2)[C@@H](CO)O1)N1CCC(Cc2ccccc2)CC1` the cytotoxicity call was “inactive”. `C[C@@H]1CN([C@H](C)CO)C(=O)c2cc(NS(=O)(=O)c3ccc(Cl)cc3)ccc2O[C@@H](C)CCCCO[C@@H]1CN(C)Cc1ccncc1` was tested, and the cytotoxicity call was “inactive”. With `Cc1ccc(S(=O)(=O)N(C)C[C@@H]2OCCCC[C@@H](C)Oc3ccc(NC(=O)C4CCCCC4)cc3C(=O)N([C@H](C)CO)C[C@@H]2C)cc1` the cytotoxicity call was “inactive”. For `COc1ccc(S(=O)(=O)N[C@@H]2C=C[C@H](CC(=O)NCCc3ccncc3)O[C@H]2CO)cc1`, the cytotoxicity call was “inactive”. With `C#Cc1ccc([C@@H]2C=C(C(=O)N3CCN(Cc4ccc5c(c4)OCO5)CC3)O[C@H](OCC)[C@H]2CCCO)cc1` the cytotoxicity call was “inactive”. `C[C@]1(CC(=O)O)C(=O)N=C2C=CC=CN21` was tested, and the cytotoxicity call was “inactive”. With `C[C@@H]1CN([C@H](C)CO)C(=O)c2c(c3ccccc3n2C)-c2ccccc2CO[C@@H]1CN(C)Cc1ccc(Oc2ccccc2)cc1` the cytotoxicity call was “inactive”. `Cl.Clc1ccc(Cn2c(CN3CCCC3)nc3ccccc32)cc1` was tested, and the cytotoxicity call was “inactive”. `Cc1cc(O)c(C=O)c2c1C(=O)Oc1c(COC(=O)C=CC(=O)O)c(O)c(C(=O)O)c(C)c1O2` was tested, and the cytotoxicity call was “inactive”. With `C=CC[C@H](CC(=O)N(CCO)Cc1ccccc1)C(=O)N[C@H](COC(=O)[C@@H](CC=C)CC(=O)OC(C)(C)C)Cc1c[nH]c2ccccc12` the cytotoxicity call was “inactive”. With `COc1ccc(CN(C)C[C@H]2OCCCC[C@@H](C)Oc3ccc(NC(=O)Nc4ccc(F)cc4)cc3C(=O)N([C@H](C)CO)C[C@H]2C)cc1` the cytotoxicity call was “active”. In the case of `C[C@@](Cc1ccc(O)c(O)c1)(NN)C(=O)O`, the cytotoxicity call is reported as “active”. With `C[C@@H]1CCCCO[C@@H](CN(C)Cc2ccc(Cl)c(Cl)c2)[C@@H](C)CN([C@H](C)CO)C(=O)c2cc(NC(=O)Nc3ccc(C(F)(F)F)cc3)ccc2O1` the cytotoxicity call was “inactive”. For `O=C(OOC(=O)c1ccccc1)c1ccccc1`, the cytotoxicity call was “active”. In the case of `CC(=O)N1CCN(c2ccc(OCC3COC(Cn4ccnc4)(c4ccc(Cl)cc4Cl)O3)cc2)CC1` (stereo not drawn), the cytotoxicity call is reported as “inactive”. `C[C@@H]1CN([C@@H](C)CO)S(=O)(=O)c2ccc(C#Cc3ccccc3F)cc2O[C@@H]1CN(C)CC1CCOCC1` was tested, and the cytotoxicity call was “inactive”. With `COc1cccc(NC(=O)N(C)C[C@H]2Oc3ncc(C#Cc4ccncc4)cc3C(=O)N([C@@H](C)CO)C[C@@H]2C)c1` the cytotoxicity call was “active”. With `C[C@H](CO)N1C[C@H](C)[C@@H](CN(C)Cc2ccc(Cl)c(Cl)c2)Oc2ccc(NS(=O)(=O)c3ccc(Cl)cc3)cc2CC1=O` the cytotoxicity call was “inactive”. With `Cc1noc(C)c1NC(=O)N(C)C[C@@H]1Oc2c(NS(=O)(=O)c3cn(C)cn3)cccc2C(=O)N([C@H](C)CO)C[C@@H]1C` the cytotoxicity call was “inactive”. In the case of `COc1ccccc1O`, the cytotoxicity call is reported as “inactive”. In the case of `COc1ccc2[nH]cc(CCNC(C)=O)c2c1`, the cytotoxicity call is reported as “inactive”. With `C[C@H](CO)N1C[C@H](C)[C@@H](CN(C)Cc2ccc3c(c2)OCO3)OCCCC[C@H](C)Oc2ccc(NC(=O)Nc3ccc(F)cc3)cc2C1=O` the cytotoxicity call was “active”. `C[C@@H]1CN([C@H](C)CO)C(=O)c2cccc(NC(=O)CCCCCC(=O)Nc3ccccc3N)c2O[C@H]1CN(C)S(C)(=O)=O` was tested, and the cytotoxicity call was “inactive”. For `CN1CCN(CCCN2c3ccccc3Sc3ccc(C(F)(F)F)cc32)CC1.Cl.Cl`, the cytotoxicity call was “active”. `C[C@@H]1CCCCO[C@@H](CN(C)Cc2ccncc2)[C@@H](C)CN([C@@H](C)CO)C(=O)c2cc(NC(=O)Nc3ccc(F)cc3)ccc2O1` was tested, and the cytotoxicity call was “inactive”. With `COc1ccc(C#Cc2cnc3c(c2)C(=O)N([C@H](C)CO)C[C@H](C)[C@@H](CN(C)C(=O)CN(C)C)O3)cc1` the cytotoxicity call was “inactive”. In the case of `COc1ccc(S(=O)(=O)Nc2ccc3c(c2)C(=O)N([C@@H](C)CO)C[C@H](C)[C@H](CN(C)CC2CCCCC2)OCCCC[C@@H](C)O3)cc1`, the cytotoxicity call is reported as “inactive”. With `COc1ccc(NC(=O)N(C)C[C@H]2OCCCC[C@H](C)Oc3ccc(NS(=O)(=O)c4ccc(Cl)cc4)cc3C(=O)N([C@@H](C)CO)C[C@@H]2C)cc1` the cytotoxicity call was “inactive”. With `C[C@@H]1CN([C@H](C)CO)C(=O)c2cc(NC(=O)Cc3ccccc3)ccc2O[C@@H](C)CCCCO[C@@H]1CN(C)C(=O)NC1CCCCC1` the cytotoxicity call was “inactive”. In the case of `O=C1O[C@H](c2ccccc2)[C@H](c2ccccc2)N2[C@H]1[C@@H](C(=O)NC[C@@H](O)c1ccccc1)[C@]1(C(=O)Nc3ccc(C#CC4(O)CCCCCC4)cc31)[C@H]2c1ccccc1OCCO`, the cytotoxicity call is reported as “inactive”. In the case of `O=C(C[C@H]1CC[C@H]2[C@@H](COC[C@H](O)CN2S(=O)(=O)c2ccc(F)cc2)O1)N[C@@H]1CCN(Cc2ccccc2)C1`, the cytotoxicity call is reported as “inactive”. In the case of `C[C@H]1CN([C@@H](C)CO)C(=O)c2cc(NC(=O)Nc3ccc(C(F)(F)F)cc3)ccc2O[C@@H]1CN(C)Cc1ccncc1`, the cytotoxicity call is reported as “active”. With `Fc1ccc(-c2nc3ccc4ccccc4c3c3c2CCC3)cc1` the cytotoxicity call was “inactive”. With `Cc1noc(C)c1NC(=O)Nc1ccc2c(c1)CC(=O)N([C@@H](C)CO)C[C@@H](C)[C@@H](CN(C)CC1CC1)O2` the cytotoxicity call was “inactive”. In the case of `C[C@@H]1CN([C@@H](C)CO)C(=O)c2cc(NC(=O)Nc3ccccc3)ccc2O[C@@H](C)CCCCO[C@H]1CN(C)C(=O)CCC(F)(F)F`, the cytotoxicity call is reported as “inactive”. `C[C@H](CO)N1C[C@H](C)[C@H](CN(C)Cc2ccc(Oc3ccccc3)cc2)Oc2ccc(NS(=O)(=O)c3ccccc3)cc2CC1=O` was tested, and the cytotoxicity call was “inactive”. For `C[C@@H]1CN([C@@H](C)CO)C(=O)Cc2cc(NC(=O)C3CCCCC3)ccc2O[C@@H]1CN(C)S(=O)(=O)c1cn(C)cn1`, the cytotoxicity call was “inactive”. `Oc1c(Cl)cc(Cl)c2cccnc12` was tested, and the cytotoxicity call was “active”. `C[C@@H]1CN([C@H](C)CO)C(=O)Cc2cc(NC(=O)c3ccncc3)ccc2O[C@@H]1CN(C)Cc1ccncc1` was tested, and the cytotoxicity call was “inactive”. With `Nc1cc2[nH]cnc2c(O)n1` the cytotoxicity call was “inactive”. `C[C@@H]1CN([C@H](C)CO)S(=O)(=O)c2ccc(C#Cc3ccncc3)cc2O[C@H]1CN(C)C(=O)C1CCC1` was tested, and the cytotoxicity call was “active”. In the case of `C=CCOC(=O)[C@H]1[C@@H]2C(=O)O[C@@H](c3ccccc3)[C@@H](c3ccccc3)N2[C@@H](c2ccc(OCCOC(=O)[C@@H]3C[C@@H]4C(=O)NCC(=O)N4[C@@H]3c3cccc(OCCO)c3)cc2)[C@]12C(=O)Nc1ccccc12`, the cytotoxicity call is reported as “inactive”.
